ChEMBL document CHEMBL3988442, “University of Dundee, Small-Polar-MMV Screening Library” (2021)
Screen size: about 53,000 compounds; about 900 (1.7%) showed an effect of 50% or more. Shown is part of a subset that was picked to be rich in strong results.

System: Mycobacterium tuberculosis
Experiment: Cornell - Phenotypic assay to identify agents that inhibit growth of Mycobacterium tuberculosis
Format: functional
Design: scale not given: direction of the effect not stated beside the values
Settings: 10 mM as filed; unlikely as a test dose

First: COc1ccccc1CCC(=O)N1CCCC(OCc2cccnc2)C1 (stereo not given)
Second: Cc1ccc(CSc2nc(N)cc(NCCC(=O)N3CCCC3)n2)cc1
The “Percent Effect” value of the first is lower: -21.64% for the first, 88.28% for the second.

Compared with `CC(Nc1ccc2c(c1)CCC2)c1nc(C2CC2)no1` (stereo not given), `CC(Nc1ccc(Br)cc1)c1nc(C2CC2)no1` (stereo not given) is higher in “Percent Effect” value: 27.18% for the first, 54.33% for the second.

Going from `CC(c1nc(C2CC2)no1)N1CCN(Cc2ccccc2)CC1` (stereo not given) to `CC(C)n1ccc(CN2CCN(c3cc(NC4CC4)nc(N)n3)CC2)c1`, the “Percent Effect” value rises from 2.279% to 13.37%.

First: COCc1cccc(CNc2cnn(C(C)(C)C)c(=O)c2Cl)c1
Second: COCc1ccc(CNc2cnn(C(C)(C)C)c(=O)c2Cl)cc1
The “Percent Effect” value of the first is lower: 17.4% for the first, 55.73% for the second.

Going from `CC(C)(C)n1ncc(NCc2ccccc2)c(Cl)c1=O` to `CN1C(=O)C(C)(C)COc2ccc(NS(=O)(=O)Cc3ccccc3)cc21`, the “Percent Effect” value rises from -56.94% to -4.912%.

First: CCCN1CCC(c2nc3ccc(-c4ccncc4)cn3n2)CC1.O=C(O)C(F)(F)F.O=C(O)C(F)(F)F
Second: O=C(NCc1cccnc1)[C@H]1C[C@@H]2CCN(c3ccncn3)C[C@H]2O1.O=C(O)C(F)(F)F.O=C(O)C(F)(F)F
The “Percent Effect” value of the first is lower: -17.17% for the first, 15.26% for the second.

Going from `Cc1nccn1-c1ccc(C(=O)NCC(F)(F)F)nn1` to `Cc1ncsc1C(=O)Nc1ccccn1`, the “Percent Effect” value falls from 18.88% to 6.488%.

Compared with `Cc1cnc(C(=O)N2CCC3(CCN3Cc3ccc(F)cc3)C2)cn1.O=C(O)C(F)(F)F` (stereo not given), `O=C(O)C(F)(F)F.O=C1COC2(CCN(Cc3cccs3)CC2)CN1c1cncnc1` is higher in “Percent Effect” value: -0.7224% for the first, 13.06% for the second.

Going from `CN(C)C(=O)c1cnc2n1CCN(Cc1ccsc1)C2.O=C(O)C(F)(F)F` to `O=C(O)C(F)(F)F.O=C1COC2(COCCN(Cc3ccsc3)C2)CN1c1ccoc1` (stereo not given), the “Percent Effect” value falls from 1.254% to -47.88%.

Compared with `Cc1ccc(CSc2nc(N)cc(NCCS(=O)(=O)N(C)C)n2)cc1`, `Cc1ccc(CSc2nc(N)cc(NCCC(N)=O)n2)cc1` is lower in “Percent Effect” value: 52.28% for the first, 44.65% for the second.

First: Cc1ccc(CSc2nc(N)cc(NCC(=O)N3CCNCC3)n2)cc1
Second: Cc1ccc(CSc2ncc(Br)c(C(=O)O)n2)cc1
The “Percent Effect” value of the first is lower: -47.88% for the first, 1.969% for the second.

First: CCc1cc(NCCS(=O)(=O)N(C)C)nc(N2CCOCC2)n1
Second: O=C(NCCCN1CCOCC1)c1ccc(-n2ccc3ccccc32)s1
The “Percent Effect” value of the first is higher: 22.77% for the first, -5.378% for the second.

Going from `CCn1cnnc1CNC(=O)N1CCC(O)CC1` to `COC(=O)C1CCN(C(=O)c2nnc3ccc(Cl)cc3n2)CC1`, the “Percent Effect” value rises from -20.2% to 106.2%.

Going from `CC(=O)N1CCCN(C(=O)c2cnn(-c3ccccc3Cl)c2)CC1` to `CCc1nc(C(=O)N2CCN(C)CC2)nn1-c1ccccc1Cl`, the “Percent Effect” value rises from -28.49% to -21.83%.

Compared with `Cc1cc(C(F)(F)F)nn1CCCNC(=O)C1CCCO1` (stereo not given), `O=C(NCCCN1CCCC1=O)c1ccc(-n2ccc3ccccc32)s1` is higher in “Percent Effect” value: -51.46% for the first, 19.74% for the second.

Compared with `O=C(NCC1CC1)C1CCC2(CCN(C(=O)c3ccoc3)CC2)O1` (stereo not given), `COC(=O)C1CCN(C(=O)c2ccc(N(C)S(C)(=O)=O)c(C)c2)CC1` is lower in “Percent Effect” value: -8.481% for the first, -22.29% for the second.

Compared with `Cc1ccc2[nH]c(C3CCN(CC(N)=O)CC3)nc2c1`, `COC(=O)C1CCN(C(=O)c2nnc3ccc(C)cc3n2)CC1` is higher in “Percent Effect” value: -20.2% for the first, -19.31% for the second.

First: CCC1CCCCN1Cc1ncc(C(C)(C)C)o1 (stereo not given)
Second: CC1c2ncc(COCC3CC3)n2CCN1C(=O)c1ccnn1C (stereo not given)
The “Percent Effect” value of the first is lower: -71.87% for the first, 18.95% for the second.

First: Cl.NC1CCc2nc(-c3cccnc3)nc(Nc3ccc(F)cc3)c2C1 (stereo not given)
Second: Cl.NC1CCc2nc(-c3ccncc3)nc(Nc3cccc(F)c3)c2C1 (stereo not given)
The “Percent Effect” value of the first is higher: 98.04% for the first, 61.47% for the second.

First: O=C(Nc1cccc(F)c1)NC1CCN(Cc2ccncc2)CC1
Second: NC(=O)C1CCCN1Cc1cccc(NC(=O)c2ccc(Cl)cc2F)c1 (stereo not given)
The “Percent Effect” value of the first is higher: 26.05% for the first, -4.35% for the second.

Going from `CC(O)CNc1nc(-c2cccnc2)nc2c1CCC2` (stereo not given) to `c1cncc(-c2nc3c(c(NCC4(c5ccncc5)CC4)n2)CCC3)c1`, the “Percent Effect” value rises from 12.92% to 21.3%.

First: COc1cccc(Nc2nc(-c3ccncc3)nc3c2CNCC3)c1.Cl
Second: Cc1cc2nc(C(C)C)cc(NCc3ccncc3)n2n1
The “Percent Effect” value of the first is higher: -3.556% for the first, -23.44% for the second.

Compared with `Cc1cnc(N2C(=O)CSC2c2ccccc2)s1` (stereo not given), `CCOCCCn1c(NC(=O)c2scnc2C)nc2ccccc21` is higher in “Percent Effect” value: 7.465% for the first, 74.98% for the second.

Compared with `Cn1cnnc1CN1CCC2(CCCN(C3CCCCC3)C2=O)C1` (stereo not given), `C1CC(CN2C[C@@H]3C[C@@H](c4nnc(C5CC5)o4)O[C@@H]3C2)C1` is lower in “Percent Effect” value: 8.326% for the first, -19.97% for the second.

Going from `CN(C)CCCNC(=O)c1ccccc1NC(=O)c1ccccc1Cl` to `O=C(NCCCN1CCCCC1)c1ccc(-n2ccc3ccccc32)s1`, the “Percent Effect” value rises from 2.69% to 59.15%.

Going from `CCOC(=O)CNC(=O)c1scnc1C` to `CCOCCCn1c(NC(=O)c2ccc(C)nc2)nc2ccccc21`, the “Percent Effect” value rises from 8.54% to 49.04%.

Going from `CCOCCCn1c(NC(=O)c2cnn(C)c2)nc2ccccc21` to `Cn1cc(NC(=O)Cn2c(CS(C)(=O)=O)nc3ccccc32)cn1`, the “Percent Effect” value falls from 87.33% to -19.06%.

Compared with `O=C(NCCc1ccc(Cl)s1)N1CCS(=O)(=O)CC1`, `Cc1ccc(CC(=O)NC(C)C(=O)N2CCS(=O)(=O)CC2)s1` (stereo not given) is higher in “Percent Effect” value: 3.625% for the first, 63.58% for the second.

Going from `CC(NC(=O)Cc1ccccc1F)C(=O)N1CCS(=O)(=O)CC1` (stereo not given) to `CN1C[C@@H](N)C[C@H]1C(=O)N1CCC(Cc2ccc(F)cc2)CC1`, the “Percent Effect” value falls from 19.17% to -16.49%.

Going from `CSCCC1c2nc[nH]c2CCN1Cc1cc(Cl)ccc1O` (stereo not given) to `CSCCC1c2nc[nH]c2CCN1Cc1ccccc1C#N` (stereo not given), the “Percent Effect” value falls from 102.1% to 19.15%.

Compared with `CSCCC1c2nc[nH]c2CCN1Cc1ccccc1C(F)(F)F` (stereo not given), `OCCn1nccc1C1CCN(CCOc2ccccc2)CC1` is lower in “Percent Effect” value: 2.921% for the first, -26.3% for the second.

Compared with `Cn1cc(S(=O)(=O)Nc2c(F)cccc2N2CCCC2)cn1`, `O=S(=O)(Nc1c(F)cccc1N1CCCC1)c1cncc(F)c1` is higher in “Percent Effect” value: -1.726% for the first, 35.26% for the second.

First: N#Cc1cccc(S(=O)(=O)Nc2c(F)cccc2N2CCCC2)c1
Second: Cc1ccc2cc(C(=O)N3CCCN(C)CC3)ccc2n1
The “Percent Effect” value of the first is higher: 53.51% for the first, -5.453% for the second.

Compared with `Cc1cc(NCCNS(=O)(=O)c2cn(C)nc2C)c2ccccc2n1`, `CN1CCN(C(=O)c2nnc3ccc(Cl)cc3n2)CC1` is higher in “Percent Effect” value: 11.79% for the first, 64.7% for the second.

Going from `CNC(=O)c1cccc(CC2COCCN(Cc3ccsc3)C2)n1` (stereo not given) to `O=C(c1ccc(S(=O)(=O)N2CCSCC2)cc1)N1CCC(O)C1` (stereo not given), the “Percent Effect” value rises from -5.574% to 10.6%.
